Bioassay records (PubChem BioAssay)
In the library only some 3.4% were active in any assay of this set; here they are far more common.
SMARCA2 activ = increases SMARCA2 function in MMTV reporter cells | MG213 cells, MMTV-luciferase reporter, dexamethasone, overnight | activation, % at 9.1 µM | hit rate 1% among 370,000 | AID 652017; in the data active = activation above about 7.8%;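 also: 0% = vehicle wells and 100% = reference activator wells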
HSF1 inh = HSF1 inhibition | NIH3T3-HGL HSE-luciferase, MG132-induced, luminescence 8 h; stronger effect = lower value | activity change, negative = inhibition, % at 7.5 µM (by protocol) | hit rate 0.77% among 300,000 | AID 2098;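 active = more than half of replicate wells show activity change below -50%, luminescence cut by over half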;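 also: luciferase reports HSF-1 transcriptional activity via heat shock element; 0% = median of DMSO wells and -100% = zero luminescence signal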
PG9 binder = PG9 antibody binding by small molecule; AID 624416; TR-FRET gp120-PG9 antibody binding; hit rate 0.43% among 360,000; inhibition, % at 6.7 µM; in the data active = inhibition above about 8.5%
FXN GAA850 act = frataxin GAA850 promoter activation; HEK293 lucGAA850 FXN promoter luciferase reporter, 24 h; percent of 10 µM SAHA response; activation, % at 6 µM; hit rate 0.56% among 360,000;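 active = activation above the average of all compounds screened plus 3 SD, cutoff fixed separately per campaign, cut at about 7.5% in these data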;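 also: 0% = DMSO wells and 100% = 10 µM SAHA wells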
HSP90 refold inh = blocks HSP90-mediated luciferase refolding in reticulocyte lysate; inhibition, % at 5.6 µM; AID 1789; Rabbit reticulocyte lysate, luciferase refolding luminescence, 3 h; hit rate 0.91% among 290,000;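 active = inhibition above the screen-wide mean plus 3 SD, computed separately per campaign, cut at about 16% in these data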;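 also: 0% = DMSO wells and 100% = 60 µM geldanamycin wells; inhibitors lower the luminescence because luciferase stays unfolded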
AI-2 QS mod = modulates the Vibrio harveyi AI-2 quorum sensing system; Vibrio harveyi JMH597 AI-2 luminescence/OD600 ratio, 9 h; stronger effect = lower value; strain lacks LuxN and CqsS sensors; 0 = neutral-control median; activity change, % at 7.5 µM; hit rate 0.4% among 300,000; in the data active = activity change below about -75%, passing the limit was not always enough;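 also: luminescence divided by OD600 gain over 9 h not by final OD600 alone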
Active calls of the source: *.

For CCCNC(=O)C1CCN(S(=O)(=O)c2ccc3[nH]c(=O)ccc3c2)CC1 the results were SMARCA2 activ 0, HSF1 inh -2, PG9 binder -1, FXN GAA850 act 1, HSP90 refold inh 35* and AI-2 QS mod 20.
`CCN(CC)c1ncnc2ccc(Br)cc12` gave SMARCA2 activ -4, HSF1 inh -53*, PG9 binder 7, FXN GAA850 act -5, HSP90 refold inh 0 and AI-2 QS mod -5.
`COc1cccc(CNC(=O)CN2CCCc3ccccc32)c1` gave SMARCA2 activ -6.
Screening CNC(=O)/C(C#N)=C/c1ccc(-c2ccc(OC)cc2[N+](=O)[O-])o1 returned SMARCA2 activ 0, HSF1 inh -89*, PG9 binder -3, FXN GAA850 act 3, HSP90 refold inh 2 and AI-2 QS mod 16.
CC[C@@H](C)[C@H](NC(=O)Cc1c(C)c2cc3c(C)c(C)oc3c(C)c2oc1=O)C(=O)O was read as SMARCA2 activ 0, HSF1 inh -70*, PG9 binder 3, FXN GAA850 act 2, HSP90 refold inh 1 and AI-2 QS mod 27.
Screening CC1(C)CC(=O)C(C(c2cccnc2)C2C(=O)CC(C)(C)CC2=O)C(=O)C1 returned SMARCA2 activ 7, HSF1 inh -90*, PG9 binder -2, FXN GAA850 act 2, HSP90 refold inh -3 and AI-2 QS mod 15.
Cc1ccc(NC(=O)C2=C(c3ccccc3)S(=O)(=O)CCS2(=O)=O)cc1 was read as SMARCA2 activ -8, HSF1 inh -75*, PG9 binder 0, FXN GAA850 act -13, HSP90 refold inh 2 and AI-2 QS mod -46.
Screening CC(C)c1ccc(N(C(=O)C(F)(F)F)C(C(=O)NC2CCCCC2)c2ccncc2)cc1 (stereo unspecified) returned SMARCA2 activ 1, HSF1 inh -1, PG9 binder 0, FXN GAA850 act 0, HSP90 refold inh 2 and AI-2 QS mod 20.
Cc1cccnc1NS(=O)(=O)c1ccccc1 was read as SMARCA2 activ 7.9*, PG9 binder -2 and FXN GAA850 act -1.
For COc1cccc(NC(=O)N2CCCC2C(=O)NC(C)C)c1 (stereo unspecified) the results were SMARCA2 activ -2, HSF1 inh -63*, PG9 binder 0, FXN GAA850 act 0, HSP90 refold inh 3 and AI-2 QS mod 15.
`Cc1nccn1Cc1cccc2ccccc12` gave SMARCA2 activ -3, HSF1 inh -53*, PG9 binder -2, FXN GAA850 act 0, HSP90 refold inh 1 and AI-2 QS mod 20.
Nn1c(SCC(=O)Nc2ccc(OCc3ccccc3)cc2)nnc1-c1cc(-c2ccc(F)cc2)n[nH]1 was read as SMARCA2 activ -4.
Screening Cc1ccc(NC(=O)CNc2ccc(Cl)c(Cl)c2)cc1S(=O)(=O)N(C)C returned SMARCA2 activ -6, HSF1 inh -1, PG9 binder 1, FXN GAA850 act -1, HSP90 refold inh 3 and AI-2 QS mod -52.
`COc1ncnc2c1cnn2-c1ccccc1` gave SMARCA2 activ -1, HSF1 inh 9, PG9 binder 2, FXN GAA850 act 2, HSP90 refold inh 2 and AI-2 QS mod 26.
Screening CCc1ccc(CCNC(=O)OCCCN2CCC3(CCC(C)CC3)C2=O)cc1 (stereo unspecified) returned SMARCA2 activ -5.
`COC(=O)C1CCN(C2CN(Cc3cn(Cc4ccc(C(F)(F)F)cc4)nn3)S(=O)(=O)C2)CC1` (stereo unspecified) gave SMARCA2 activ 1 and PG9 binder 0.
For COc1ccccc1N1CCN(C(=O)CCNS(=O)(=O)c2ccc3c(c2)CCC(=O)N3)CC1 the results were SMARCA2 activ -3, HSF1 inh 0, PG9 binder -1, FXN GAA850 act -1, HSP90 refold inh 16* and AI-2 QS mod 20.
Screening Oc1ccccc1-c1cc(-c2cccc(F)c2)n[nH]1 returned SMARCA2 activ 3, HSF1 inh 15, PG9 binder -3, FXN GAA850 act 7, HSP90 refold inh -4 and AI-2 QS mod 9.
`COC(=O)[C@]12C[C@H](CC(=O)NCc3cccc4ccccc34)C(=O)N(Cc3ccc4c(c3)OCO4)C1=C[C@H](C(C)C)O[C@@H]2C1CC1` gave SMARCA2 activ -3.
Screening Cc1ccc(-c2nnc(SCC(C)C)n2C)cc1 returned SMARCA2 activ 0, HSF1 inh 8, PG9 binder 3, FXN GAA850 act 3, HSP90 refold inh -4 and AI-2 QS mod 21.
`Cc1ccc(S(=O)(=O)c2nc(S(C)(=O)=O)sc2N2CCC(C)CC2)cc1` gave SMARCA2 activ 7.8*, HSF1 inh 4, PG9 binder 0, FXN GAA850 act 2, HSP90 refold inh 2 and AI-2 QS mod 59.
Screening COc1ccc(C(=O)COC(=O)CCN2C(=O)C3C4CC(C(Br)C4Br)C3C2=O)cc1 (stereo unspecified) returned SMARCA2 activ 1, HSF1 inh -62*, PG9 binder -2, FXN GAA850 act -1, HSP90 refold inh -2 and AI-2 QS mod 20.
`C=C1CC2(OC1=O)c1ccccc1CCc1ccccc12` gave SMARCA2 activ -11, HSF1 inh 60*, PG9 binder 1 and FXN GAA850 act -9.
`CCOc1ccc(OCCC(=O)OCC(=O)N2CCN(S(=O)(=O)c3ccc(Cl)cc3)CC2)cc1` gave SMARCA2 activ 1, HSF1 inh 62, PG9 binder -2, FXN GAA850 act 9.7*, HSP90 refold inh 5 and AI-2 QS mod 32.
Screening CC1(C(=O)NCc2ccccc2)CN(S(C)(=O)=O)CC(=O)N1Cc1ccco1 (stereo unspecified) returned SMARCA2 activ -2 and PG9 binder -1.
Screening CCOC(=O)C1=CCN(S(=O)(=O)c2ccccc2Cl)C1c1ccc(Cl)cc1 (stereo unspecified) returned SMARCA2 activ -2 and PG9 binder -1.
For CCCCCCCCN1C(=O)[C@H](CC(=O)NCCC(C)C)C[C@@]2(C(=O)OC)CCCCC=C12 the results were SMARCA2 activ 0 and PG9 binder 2.
CC(=O)c1ccc(C(=O)Nc2nnc(-c3ccc(Cl)cc3)o2)cc1 was read as SMARCA2 activ -5, HSF1 inh -5, PG9 binder -1, FXN GAA850 act -1 and AI-2 QS mod inconclusive.
`COc1ccc(S(=O)(=O)N2CCCCCC2)cc1C(=O)OCC(=O)NC(C)(C)C` gave SMARCA2 activ -2, HSF1 inh -68*, PG9 binder -1, FXN GAA850 act -1, HSP90 refold inh 3 and AI-2 QS mod 8.
`C=C[C@]1(C)C=C2C(=O)[C@@]3(O)OC(=O)[C@@]4(CCCC(C)(C)[C@H]34)[C@@]2(O)CC1` gave SMARCA2 activ -5 and PG9 binder 1.
Screening CCCC(=O)N1CCC(NS(=O)(=O)c2ccc3c(c2)CCN3C(C)=O)CC1 returned SMARCA2 activ -6.
